{
  "source": "the supplement of paper PMC11402862",
  "molecular_target": "FXR LBD (GAL4 fusion) (UniProt Q96RI1)",
  "sequence (Q96RI1 whole entry, looked up, the tested form may be a part)": "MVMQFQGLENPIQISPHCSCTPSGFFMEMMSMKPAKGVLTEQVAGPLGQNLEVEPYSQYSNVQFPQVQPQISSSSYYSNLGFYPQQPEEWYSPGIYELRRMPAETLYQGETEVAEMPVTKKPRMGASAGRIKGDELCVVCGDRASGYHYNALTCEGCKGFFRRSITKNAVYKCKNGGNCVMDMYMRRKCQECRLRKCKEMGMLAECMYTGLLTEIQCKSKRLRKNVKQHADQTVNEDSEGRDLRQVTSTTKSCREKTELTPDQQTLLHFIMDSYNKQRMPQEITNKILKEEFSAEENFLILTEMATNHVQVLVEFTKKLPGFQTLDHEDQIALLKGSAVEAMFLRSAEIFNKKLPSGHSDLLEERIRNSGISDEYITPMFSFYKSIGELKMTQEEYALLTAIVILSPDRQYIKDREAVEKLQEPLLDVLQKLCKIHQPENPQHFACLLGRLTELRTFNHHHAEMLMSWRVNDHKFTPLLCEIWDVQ",
  "test": "luciferase reporter transactivation, fold of solvent control; higher = stronger receptor activation",
  "details": "HEK293T, exposure time: 24 h",
  "method": "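HEK293T cells were transiently transfected with a GAL4-DBD fused to the ligand-binding domain of a human nuclear receptor (PPARα, PPARγ, PPARδ, FXR, LXRα, PXR, RARα or CAR), the GAL4-(UAS)5-TK firefly luciferase reporter and a Renilla luciferase normalisation plasmid. Cells were exposed to compound for 24 h in 0.5% DMSO. Firefly/Renilla luciferase was expressed as fold of the solvent control (=1). Values are the mean of 2-3 biological replicates; receptor agonists were used as positive controls.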",
  "data": [
    {"compound": "O=C(O)C(F)(F)C(F)(F)F", "note": "[perfluoropropanoic acid]", "values": [
      {"measurement": "luciferase reporter transactivation", "setting": "concentration: 1 µM", "result": 1.54},
      {"measurement": "luciferase reporter transactivation", "setting": "concentration: 5 µM", "result": 1.63},
      {"measurement": "luciferase reporter transactivation", "setting": "concentration: 10 µM", "result": 1.39},
      {"measurement": "luciferase reporter transactivation", "setting": "concentration: 25 µM", "result": 0.693},
      {"measurement": "luciferase reporter transactivation", "setting": "concentration: 50 µM", "result": 1.46},
      {"measurement": "luciferase reporter transactivation", "setting": "concentration: 100 µM", "result": 1.43},
      {"measurement": "luciferase reporter transactivation", "setting": "concentration: 250 µM", "result": 1.27},
      {"measurement": "luciferase reporter transactivation", "setting": "concentration: 500 µM", "result": 1.62}
    ]},
    {"compound": "NS(=O)(=O)C(F)(F)C(F)(F)C(F)(F)C(F)(F)C(F)(F)C(F)(F)C(F)(F)C(F)(F)F", "note": "[perfluorooctane sulfonamide]", "values": [
      {"measurement": "luciferase reporter transactivation", "setting": "concentration: 1 µM", "result": 0.705},
      {"measurement": "luciferase reporter transactivation", "setting": "concentration: 2.5 µM", "result": 0.788},
      {"measurement": "luciferase reporter transactivation", "setting": "concentration: 5 µM", "result": 1.1},
      {"measurement": "luciferase reporter transactivation", "setting": "concentration: 10 µM", "result": 0.752},
      {"measurement": "luciferase reporter transactivation", "setting": "concentration: 100 µM", "result": 1.01}
    ]}
  ]
}
